This is a sample that favours compounds with a hit; in the whole collection about 10% have one here.
SARS PLP yeast – inhibitors of SARS-CoV papain-like protease in yeast | S. cerevisiae expressing SARS-CoV PLpro, growth rescue | 0.19% of 330,000 active | AID 485353 | Potency, µM (highest dose often 32.9 µM), actives largely listed as activators; calls by dose curve; further: nearly all actives have a fitted effect of over 55% in size
Pf growth 48h – P. falciparum growth inhibition at 48 hours (one generation); P. falciparum luciferase growth in erythrocytes, 48 h; Potency, µM (top dose mostly 28.7 µM), actives largely listed as inhibitors; 5.9% of 310,000 active
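Erythrocytes infected with P. falciparum carrying an integrated firefly luciferase reporter (2% hematocrit, 0.1% parasitemia final) were exposed to compounds in RPMI 1640 with 0.5% Albumax at 37 C, 5% CO2. Growth inhibition was scored as reduced luminescence.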
Pf growth 96h – P. falciparum growth inhibition at 96 hours; AID 504834; Potency, µM (titrated, usually from 28.7 µM), hits mostly inhibitors; 6.9% of 320,000 active; P. falciparum luciferase reporter growth, 96 h
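Two parasite generations (96 h, 37 C, 5% CO2) of compound exposure in infected erythrocytes (0.05% parasitemia, 2% hematocrit). Luciferase-reporter P. falciparum; decreased luminescence indicates inhibited growth, aimed at apicoplast-acting delayed death.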
NS1 function inh – influenza NS1 inhibition; Potency, µM (top dose mostly 46.1 µM); 0.4% of 270,000 active; AID 2326; calls by dose curve; further: actives are rising curves; nearly all actives have a fitted effect of over 50% in size
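OD600 was taken as the measure of yeast growth restored by compound in an NS1-expressing S. cerevisiae strain. Cells had been washed out of glucose medium and diluted 1:100 into galactose -URA medium, pH 6.0.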
Each line names hits and unclear results; the compound was inactive in the other large screens. Unless noted, the call rests on the fitted dose curve; in most records, active means well fitted inhibition curve with a large enough effect; inconclusive means small, poorly fitted or top-dose-only effect, or another doubt; inactive means no such curve, though single readings can be large or run the other way.

CC(C)OP(=O)(OC(C)C)C(Nc1ccccc1)c1cccnc1 (stereo unspecified)	none
COC(=O)c1c(C(=O)OC)c(-c2cccc(C)c2)n2c1CS(=O)(=O)C2	Pf growth 96h inconclusive (no result: Pf growth 48h)
Oc1ccc2ccccc2c1/C=N/c1nccs1	Pf growth 48h inconclusive (no result: Pf growth 96h)
CN(CC(=O)NCCC1=CCCCC1)S(=O)(=O)c1ccc2c(c1)CCC(=O)N2	Pf growth 48h inconclusive, Pf growth 96h 3.29µM
COc1ccc(C2(NC(C)=O)CCN(Cc3cccnc3)CC2)cc1	none
COC(=O)/C(C#N)=C/c1c(N2CCN(c3ccccc3)CC2)nc2c(C)cccn2c1=O	Pf growth 48h 9.3µM, Pf growth 96h inconclusive
COc1ccc(CCNc2oc(Cc3cccc4ccccc34)nc2C#N)cc1OC	Pf growth 48h 6.57µM, Pf growth 96h inconclusive
Cc1cccc(NC(=O)c2oc3ccc(S(=O)(=O)N4CCOCC4)cc3c2C)c1C	Pf growth 48h 4.65µM, NS1 function inh inconclusive
COc1ccc(Cn2nnnc2C(CC(C)C)N2CCC(C(N)=O)CC2)cc1 (stereo unspecified)	Pf growth 96h inconclusive
COc1ccccc1NS(=O)(=O)c1cc(N/C(=N\S(=O)(=O)c2ccccc2)c2ccc(F)cc2)ccc1Cl	Pf growth 48h 9.3µM, Pf growth 96h 13µM
O=C(Nc1ccc2c(c1)OCCO2)c1ccc(Br)c(S(=O)(=O)N2CCOCC2)c1	Pf growth 48h 2.3µM
CCCN(CCC)c1nc(C#N)nc(N(CCC)CCC)n1	Pf growth 48h 12µM, Pf growth 96h 8.3µM (no result: NS1 function inh)
Nc1c(C(=O)NCc2ccc3c(c2)OCO3)nnn1CC(=O)Nc1ccc(Br)cc1	none
COC(=O)c1cc(OC)c(OC)cc1NC(=O)CSc1ccccc1	Pf growth 48h inconclusive, Pf growth 96h inconclusive
COC(=O)c1c(C(=O)OC)c(-c2ccc(C)cc2)n2c1CS(=O)(=O)C2	Pf growth 96h 1.65µM (no result: Pf growth 48h)
COc1cccc(NC(=O)CN(C)C(=O)c2ccccc2OCC(=O)Nc2cccc(C(F)(F)F)c2)c1	none (no result: NS1 function inh)
CCOC(=O)C1=CN(Cc2cccc(F)c2)S(=O)(=O)NC1c1cccc(OC)c1 (stereo unspecified)	none (no result: Pf growth 48h, Pf growth 96h, NS1 function inh)
Cc1ccc(N(C(=O)c2csnn2)C(C(=O)NC2CCCCC2)c2ccco2)cc1 (stereo unspecified)	Pf growth 48h inconclusive
Cc1ccc(C(=O)Nn2c(C)nc3ccccc3c2=O)cc1C	Pf growth 96h 13µM
CC(C)CCCC(C)NC(=O)c1cc(S(=O)(=O)N2CCCCC2)ccc1N1CCOCC1 (stereo unspecified)	Pf growth 48h inconclusive, Pf growth 96h 9.3µM (no result: NS1 function inh)
Cc1ccc(-c2cc(C(=O)Nc3ccc(S(=O)(=O)Nc4nccs4)cc3)c3ccccc3n2)c(C)c1	Pf growth 48h inconclusive
Cc1ccc(S(=O)(=O)N2CCN(Cc3cc(C(C)(C)C)ccc3O)CC2)cc1	Pf growth 48h 12µM, Pf growth 96h inconclusive
Cc1ccc(C(=O)NC(NC(=O)c2ccc(C)cc2)c2cccc([N+](=O)[O-])c2)cc1	Pf growth 48h inconclusive, Pf growth 96h inconclusive
Cc1nc2sc3c(c2c(=O)o1)CC(C)(C)OC3	Pf growth 96h 15µM
CCN(CC)CCNC(=O)/C(=C/c1cn(C)c2ccccc12)NC(=O)c1ccc(OC)c(OC)c1	none
C[C@H](NC(=O)c1nc[nH]c1C(=O)NCCCCCNC(=O)OC(C)(C)C)C(=O)OC(C)(C)C	Pf growth 48h inconclusive, Pf growth 96h inconclusive
Cc1nc(N2CCN(c3ccccn3)CC2)c2c(C)c(C(=O)Nc3c(C)cc(Br)cc3C)sc2n1	Pf growth 48h 1.9µM
COc1ccc(OCc2cc(C(=O)N(C)C(C)c3ccon3)no2)c(Cl)c1 (stereo unspecified)	Pf growth 96h inconclusive
COc1ccc(NC(=O)NS(=O)(=O)c2ccc(C)cc2)cn1	none
CCN1CC(CN(C)Cc2nc(-c3cccs3)no2)CC1=O (stereo unspecified)	Pf growth 96h 12µM
COc1ccc(S(=O)(=O)N2CC(C)N(C(=O)N(C)C)C2C(C)C)cc1 (stereo unspecified)	none
CC[C@@]1([N+](=O)[O-])C[C@H]2C=C[C@@H]1C2	none (no result: SARS PLP yeast, Pf growth 48h, Pf growth 96h)
CC(C)N1CCc2c(sc(NC(=S)NC(=O)c3ccccc3)c2C#N)C1	Pf growth 48h 10.4µM, Pf growth 96h 0.465µM
COc1cc(C(=O)NC2CCN(Cc3ccccc3)CC2)cc(Cl)c1OC	Pf growth 48h inconclusive, Pf growth 96h inconclusive
O=C(Nc1ccccc1C(F)(F)F)c1ncn[nH]1	none
CCN1CCN(Cc2ccc(NC(=O)c3ccc(C)c(/C=C/c4cnc(Nc5cc(N6CCNCC6)nc(C)n5)cn4)c3)cc2C(F)(F)F)CC1	Pf growth 48h inconclusive, Pf growth 96h inconclusive
Cc1cccc(N(C(=O)c2snc(C(N)=O)c2N)C(C(=O)NCC2CCCO2)c2ccc(N(C)C)cc2)c1 (stereo unspecified)	Pf growth 48h 13µM
Cc1ccccc1N(C(=O)c1snc(C(N)=O)c1N)C(C(=O)NCC1CCCO1)c1ccc(N(C)C)cc1 (stereo unspecified)	Pf growth 48h 1.7µM, Pf growth 96h inconclusive
CCCCN(CCCC)CCCN1CC(=O)N2[C@@H](Cc3c([nH]c4ccccc34)C2(C)C)C1=O	Pf growth 48h 9.28µM, Pf growth 96h inconclusive
Cc1cc(C)cc(OCC(=O)Nc2ccc(-n3cnnn3)cc2)c1	none (no result: NS1 function inh)
Cc1sc2ncnc(N3CCN(S(=O)(=O)c4ccccc4)CC3)c2c1C	Pf growth 48h 13.1µM, Pf growth 96h inconclusive (no result: NS1 function inh)
CCCn1c(CCc2ccccc2)n[nH]c1=S	Pf growth 96h inconclusive
CC1CCN(CC(=O)NCc2ccco2)CC1	none
CC(=O)OC(C(=O)NC1CCCCC1)c1ccccc1F (stereo unspecified)	Pf growth 96h 9.3µM
Cn1c(N)c(C(=O)CSc2nnc(Cc3cccs3)n2C2CC2)c(=O)n(C)c1=O	Pf growth 48h 5.22µM, Pf growth 96h 3.29µM (no result: NS1 function inh)
COc1ccc(NC(=O)c2c(-c3c(Cl)cccc3Cl)noc2C)c(OC)c1	Pf growth 48h 1.65µM
CC(=O)NC(=S)Nc1ccc(S(=O)(=O)Nc2ncccn2)cc1	none
[O-][n+]1ccccc1SSc1cccc[n+]1[O-]	Pf growth 48h 0.85µM, Pf growth 96h 0.48µM (no result: SARS PLP yeast, NS1 function inh)
COc1ccc(OC)c(NC(=O)CNC(c2ccccc2)c2ccccc2)c1	Pf growth 48h 12µM, Pf growth 96h 9.3µM
COc1ccc(C(C[N+](=O)[O-])c2c(C)cc3ccccn23)cc1 (stereo unspecified)	Pf growth 48h 10µM, Pf growth 96h 12µM (no result: NS1 function inh)
S=c1[nH]nc(CN2CCCCC2)n1Cc1ccccc1	Pf growth 48h 3.7µM
CCOC(=O)/C(=C/c1c[nH]c2ccccc12)NC(C)=O	none
O=C(OCc1ccccc1)c1cc(S(=O)(=O)N2CCCCC2)ccc1N1CCOCC1	Pf growth 48h inconclusive, Pf growth 96h 12µM (no result: NS1 function inh)
COc1ccc(CCNC(=O)c2cc(-c3ccc(C)c(C)c3O)n[nH]2)cc1OC	Pf growth 96h 15µM (no result: Pf growth 48h)
O=C(c1cccc(S(=O)(=O)N2CCCc3ccccc32)c1)N1CCN(c2ccccc2)CC1	none (no result: Pf growth 48h, Pf growth 96h, NS1 function inh)
